# Source: ChEMBL document CHEMBL1961873, “Compounds: GSK PKIS; Assays: Nanosyn kinase panel” (2012)
# Assays:
# [1] = biological target: Sphingosine kinase 1 (Homo sapiens) (UniProt Q9NYA1); conditions: at 1 µM;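 also: mean SPHK1 inhibition value reported from the GSK PKIS kinase panel screen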
# [2] = biological target: T1, Sphingosine kinase 2 (Homo sapiens) (UniProt Q9NRA0); conditions: at 0.1 µM
# T1 sequence (whole entry): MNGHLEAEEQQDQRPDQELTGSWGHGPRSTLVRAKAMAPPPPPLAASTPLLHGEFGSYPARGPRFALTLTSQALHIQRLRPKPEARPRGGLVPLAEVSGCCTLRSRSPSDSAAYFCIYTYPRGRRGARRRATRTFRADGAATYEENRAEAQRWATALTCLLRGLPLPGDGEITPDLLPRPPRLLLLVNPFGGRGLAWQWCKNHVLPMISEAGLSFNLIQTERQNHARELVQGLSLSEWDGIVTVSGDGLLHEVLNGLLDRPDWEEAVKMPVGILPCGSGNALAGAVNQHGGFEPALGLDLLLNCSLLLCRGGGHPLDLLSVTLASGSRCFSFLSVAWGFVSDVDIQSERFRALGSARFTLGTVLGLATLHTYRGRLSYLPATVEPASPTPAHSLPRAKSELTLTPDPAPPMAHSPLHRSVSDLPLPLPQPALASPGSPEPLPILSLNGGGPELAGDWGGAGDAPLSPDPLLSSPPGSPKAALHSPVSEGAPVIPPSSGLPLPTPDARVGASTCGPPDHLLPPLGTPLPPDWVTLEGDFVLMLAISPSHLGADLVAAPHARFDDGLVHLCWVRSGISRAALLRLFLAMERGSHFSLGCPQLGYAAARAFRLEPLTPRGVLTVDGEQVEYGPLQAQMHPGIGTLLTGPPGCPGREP
# [3] = biological target: T1, Sphingosine kinase 2 (Homo sapiens); conditions: at 1 µM
# [4] = biological target: Casein kinase II subunit alpha (Homo sapiens) (UniProt P68400); conditions: at 0.1 µM
# [5] = biological target: Casein kinase II subunit alpha (Homo sapiens) (UniProt P68400); conditions: at 1 µM
# [6] = biological target: T2, Inhibitor of nuclear factor kappa-B kinase subunit alpha (Homo sapiens) (UniProt O15111); conditions: at 0.1 µM
# T2 sequence (whole entry): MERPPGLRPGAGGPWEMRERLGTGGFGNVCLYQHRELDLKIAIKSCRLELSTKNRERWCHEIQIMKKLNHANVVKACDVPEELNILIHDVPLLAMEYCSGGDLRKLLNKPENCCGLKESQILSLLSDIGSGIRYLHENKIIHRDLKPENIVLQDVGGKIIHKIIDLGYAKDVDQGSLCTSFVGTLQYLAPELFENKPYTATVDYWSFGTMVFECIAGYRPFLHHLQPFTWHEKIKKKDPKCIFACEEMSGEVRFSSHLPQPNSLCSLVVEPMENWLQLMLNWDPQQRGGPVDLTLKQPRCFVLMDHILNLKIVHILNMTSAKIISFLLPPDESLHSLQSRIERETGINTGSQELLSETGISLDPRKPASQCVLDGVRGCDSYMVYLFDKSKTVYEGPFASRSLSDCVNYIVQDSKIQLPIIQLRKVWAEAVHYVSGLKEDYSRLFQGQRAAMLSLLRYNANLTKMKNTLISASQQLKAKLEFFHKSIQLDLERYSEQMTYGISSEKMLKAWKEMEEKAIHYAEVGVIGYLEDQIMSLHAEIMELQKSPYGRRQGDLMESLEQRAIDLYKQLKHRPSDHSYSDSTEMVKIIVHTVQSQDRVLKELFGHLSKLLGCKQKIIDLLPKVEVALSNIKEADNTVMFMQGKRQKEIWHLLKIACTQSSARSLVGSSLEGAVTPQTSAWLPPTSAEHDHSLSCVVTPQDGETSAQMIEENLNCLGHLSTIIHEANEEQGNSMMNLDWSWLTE
# [7] = biological target: T2, Inhibitor of nuclear factor kappa-B kinase subunit alpha (Homo sapiens); conditions: at 1 µM
# [8] = biological target: T3, Inhibitor of nuclear factor kappa-B kinase subunit beta (Homo sapiens) (UniProt O14920); conditions: at 0.1 µM
# T3 sequence (whole entry): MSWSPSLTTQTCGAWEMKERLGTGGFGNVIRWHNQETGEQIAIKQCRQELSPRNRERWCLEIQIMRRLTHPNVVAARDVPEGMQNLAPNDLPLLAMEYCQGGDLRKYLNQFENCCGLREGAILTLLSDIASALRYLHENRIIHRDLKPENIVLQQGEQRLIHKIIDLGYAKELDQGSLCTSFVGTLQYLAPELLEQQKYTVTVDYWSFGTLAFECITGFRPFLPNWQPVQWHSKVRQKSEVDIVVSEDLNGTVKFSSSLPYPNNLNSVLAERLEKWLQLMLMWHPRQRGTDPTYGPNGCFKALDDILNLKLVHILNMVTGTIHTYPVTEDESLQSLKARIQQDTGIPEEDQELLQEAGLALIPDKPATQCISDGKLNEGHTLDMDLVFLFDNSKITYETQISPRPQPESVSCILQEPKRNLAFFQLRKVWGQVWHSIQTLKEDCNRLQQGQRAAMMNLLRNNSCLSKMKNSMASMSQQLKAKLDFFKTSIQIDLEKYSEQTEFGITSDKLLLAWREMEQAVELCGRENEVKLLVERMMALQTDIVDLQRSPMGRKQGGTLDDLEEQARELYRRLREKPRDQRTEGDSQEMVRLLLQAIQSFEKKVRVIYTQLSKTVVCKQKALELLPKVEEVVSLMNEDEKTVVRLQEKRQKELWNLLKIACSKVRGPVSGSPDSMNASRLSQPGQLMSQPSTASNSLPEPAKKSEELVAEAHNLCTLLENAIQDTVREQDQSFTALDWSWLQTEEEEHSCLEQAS
# [9] = biological target: T3, Inhibitor of nuclear factor kappa-B kinase subunit beta (Homo sapiens); conditions: at 1 µM
# [10] = biological target: T4, Inhibitor of nuclear factor kappa-B kinase subunit epsilon (Homo sapiens) (UniProt Q14164); conditions: at 0.1 µM
# T4 sequence (whole entry): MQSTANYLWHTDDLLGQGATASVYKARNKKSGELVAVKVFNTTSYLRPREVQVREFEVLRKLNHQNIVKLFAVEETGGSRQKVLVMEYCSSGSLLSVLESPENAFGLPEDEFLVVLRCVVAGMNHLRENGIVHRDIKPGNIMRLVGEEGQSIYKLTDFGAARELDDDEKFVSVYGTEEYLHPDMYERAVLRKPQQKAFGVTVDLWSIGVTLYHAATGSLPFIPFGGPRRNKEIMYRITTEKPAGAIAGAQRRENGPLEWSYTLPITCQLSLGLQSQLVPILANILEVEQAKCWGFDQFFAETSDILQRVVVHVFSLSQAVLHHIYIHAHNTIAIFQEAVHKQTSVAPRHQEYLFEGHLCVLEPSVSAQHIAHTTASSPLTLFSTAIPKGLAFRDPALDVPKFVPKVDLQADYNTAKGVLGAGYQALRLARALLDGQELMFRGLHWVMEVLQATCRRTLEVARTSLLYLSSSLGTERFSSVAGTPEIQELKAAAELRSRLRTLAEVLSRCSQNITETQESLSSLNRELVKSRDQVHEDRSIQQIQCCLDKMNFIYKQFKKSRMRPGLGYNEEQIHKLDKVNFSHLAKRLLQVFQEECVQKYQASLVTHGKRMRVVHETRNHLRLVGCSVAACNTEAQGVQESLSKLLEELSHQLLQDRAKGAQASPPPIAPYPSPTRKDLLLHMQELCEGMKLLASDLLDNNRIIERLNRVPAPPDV
# [11] = biological target: T4, Inhibitor of nuclear factor kappa-B kinase subunit epsilon (Homo sapiens); conditions: at 1 µM
# [12] = biological target: T5, Serine/threonine-protein kinase Nek1 (Homo sapiens) (UniProt Q96PY6); conditions: at 0.1 µM
# T5 sequence (whole entry): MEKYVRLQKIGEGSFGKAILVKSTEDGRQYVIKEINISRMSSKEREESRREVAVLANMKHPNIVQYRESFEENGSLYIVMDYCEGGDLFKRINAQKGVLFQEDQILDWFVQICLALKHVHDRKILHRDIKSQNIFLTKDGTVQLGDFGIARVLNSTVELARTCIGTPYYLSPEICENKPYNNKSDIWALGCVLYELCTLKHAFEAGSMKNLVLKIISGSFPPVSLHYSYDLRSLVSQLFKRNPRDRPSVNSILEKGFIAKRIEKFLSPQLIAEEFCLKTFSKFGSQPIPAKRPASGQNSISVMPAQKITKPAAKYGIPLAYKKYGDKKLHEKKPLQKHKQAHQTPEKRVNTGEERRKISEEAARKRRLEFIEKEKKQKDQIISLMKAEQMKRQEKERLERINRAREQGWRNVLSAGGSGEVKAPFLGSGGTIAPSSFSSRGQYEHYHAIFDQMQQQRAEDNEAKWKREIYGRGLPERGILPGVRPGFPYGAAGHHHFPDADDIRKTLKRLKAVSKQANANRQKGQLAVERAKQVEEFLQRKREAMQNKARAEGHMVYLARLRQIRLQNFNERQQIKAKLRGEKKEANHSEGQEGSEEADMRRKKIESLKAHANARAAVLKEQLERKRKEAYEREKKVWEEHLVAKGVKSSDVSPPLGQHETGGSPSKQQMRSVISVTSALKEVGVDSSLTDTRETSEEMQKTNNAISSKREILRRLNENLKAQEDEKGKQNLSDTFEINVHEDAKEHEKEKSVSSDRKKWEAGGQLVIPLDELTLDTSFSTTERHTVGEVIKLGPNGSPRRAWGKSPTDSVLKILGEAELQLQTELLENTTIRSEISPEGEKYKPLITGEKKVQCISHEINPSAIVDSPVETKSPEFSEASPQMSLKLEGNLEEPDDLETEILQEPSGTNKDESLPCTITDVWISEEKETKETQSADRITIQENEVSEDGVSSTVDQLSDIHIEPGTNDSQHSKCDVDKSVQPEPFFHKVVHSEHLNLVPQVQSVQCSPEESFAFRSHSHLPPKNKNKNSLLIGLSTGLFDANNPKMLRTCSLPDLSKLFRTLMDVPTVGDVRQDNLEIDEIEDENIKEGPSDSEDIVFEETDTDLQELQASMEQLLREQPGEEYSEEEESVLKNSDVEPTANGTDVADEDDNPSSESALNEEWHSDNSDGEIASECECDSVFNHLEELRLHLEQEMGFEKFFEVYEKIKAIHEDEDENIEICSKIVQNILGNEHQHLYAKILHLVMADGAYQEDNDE
# [13] = biological target: T5, Serine/threonine-protein kinase Nek1 (Homo sapiens); conditions: at 1 µM
# [14] = biological target: T6, Serine/threonine-protein kinase Nek2 (Homo sapiens) (UniProt P51955); conditions: at 0.1 µM
# T6 sequence (whole entry): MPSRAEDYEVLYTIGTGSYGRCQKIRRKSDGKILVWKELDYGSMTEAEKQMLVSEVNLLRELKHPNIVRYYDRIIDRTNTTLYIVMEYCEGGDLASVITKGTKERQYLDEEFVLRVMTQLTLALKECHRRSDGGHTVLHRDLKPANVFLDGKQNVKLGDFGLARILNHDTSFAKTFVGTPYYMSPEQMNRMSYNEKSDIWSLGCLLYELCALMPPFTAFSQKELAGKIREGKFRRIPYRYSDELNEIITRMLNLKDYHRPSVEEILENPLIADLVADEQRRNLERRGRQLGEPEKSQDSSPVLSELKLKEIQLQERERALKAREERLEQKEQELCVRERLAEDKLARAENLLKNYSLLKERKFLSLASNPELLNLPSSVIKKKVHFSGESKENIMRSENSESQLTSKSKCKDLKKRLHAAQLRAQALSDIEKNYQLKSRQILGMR
# [15] = biological target: T6, Serine/threonine-protein kinase Nek2 (Homo sapiens); conditions: at 1 µM
# [16] = biological target: Serine/threonine-protein kinase Nek6 (Homo sapiens) (UniProt Q9HC98); conditions: at 0.1 µM
# [17] = biological target: Serine/threonine-protein kinase Nek6 (Homo sapiens) (UniProt Q9HC98); conditions: at 1 µM
# [18] = biological target: Serine/threonine-protein kinase Nek7 (Homo sapiens) (UniProt Q8TDX7); conditions: at 0.1 µM
# [19] = biological target: Serine/threonine-protein kinase Nek7 (Homo sapiens) (UniProt Q8TDX7); conditions: at 1 µM
# [20] = biological target: T7, Serine/threonine-protein kinase Nek9 (Homo sapiens) (UniProt Q8TD19); conditions: at 0.1 µM;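 also: reported value is the mean percent inhibition of NEK9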
# T7 sequence (whole entry): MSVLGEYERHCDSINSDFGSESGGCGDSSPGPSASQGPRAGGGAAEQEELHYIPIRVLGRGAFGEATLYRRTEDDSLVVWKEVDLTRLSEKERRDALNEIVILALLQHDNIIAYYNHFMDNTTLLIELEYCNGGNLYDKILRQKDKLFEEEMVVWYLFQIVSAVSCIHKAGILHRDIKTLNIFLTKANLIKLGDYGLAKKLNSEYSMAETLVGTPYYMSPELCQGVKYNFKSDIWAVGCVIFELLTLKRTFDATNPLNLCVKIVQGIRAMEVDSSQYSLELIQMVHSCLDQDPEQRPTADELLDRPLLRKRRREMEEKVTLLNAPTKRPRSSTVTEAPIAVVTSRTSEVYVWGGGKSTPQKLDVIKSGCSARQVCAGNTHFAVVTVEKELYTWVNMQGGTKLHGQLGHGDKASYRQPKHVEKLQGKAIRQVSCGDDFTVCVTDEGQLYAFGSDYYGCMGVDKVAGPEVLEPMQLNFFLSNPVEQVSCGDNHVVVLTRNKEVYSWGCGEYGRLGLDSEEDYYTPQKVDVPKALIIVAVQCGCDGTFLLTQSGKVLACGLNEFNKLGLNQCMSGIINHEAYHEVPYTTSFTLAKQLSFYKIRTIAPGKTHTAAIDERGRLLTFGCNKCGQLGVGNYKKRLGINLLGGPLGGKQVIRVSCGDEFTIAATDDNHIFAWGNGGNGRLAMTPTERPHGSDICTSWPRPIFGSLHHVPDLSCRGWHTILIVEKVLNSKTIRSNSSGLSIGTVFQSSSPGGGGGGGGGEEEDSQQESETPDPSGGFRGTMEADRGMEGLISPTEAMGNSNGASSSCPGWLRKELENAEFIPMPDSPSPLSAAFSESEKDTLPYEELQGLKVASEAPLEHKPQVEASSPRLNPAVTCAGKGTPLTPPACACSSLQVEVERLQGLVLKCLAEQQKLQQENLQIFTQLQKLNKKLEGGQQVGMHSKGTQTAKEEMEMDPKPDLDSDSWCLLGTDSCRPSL
# Sequence of Casein kinase II subunit alpha (Homo sapiens) (P68400 whole entry, looked up): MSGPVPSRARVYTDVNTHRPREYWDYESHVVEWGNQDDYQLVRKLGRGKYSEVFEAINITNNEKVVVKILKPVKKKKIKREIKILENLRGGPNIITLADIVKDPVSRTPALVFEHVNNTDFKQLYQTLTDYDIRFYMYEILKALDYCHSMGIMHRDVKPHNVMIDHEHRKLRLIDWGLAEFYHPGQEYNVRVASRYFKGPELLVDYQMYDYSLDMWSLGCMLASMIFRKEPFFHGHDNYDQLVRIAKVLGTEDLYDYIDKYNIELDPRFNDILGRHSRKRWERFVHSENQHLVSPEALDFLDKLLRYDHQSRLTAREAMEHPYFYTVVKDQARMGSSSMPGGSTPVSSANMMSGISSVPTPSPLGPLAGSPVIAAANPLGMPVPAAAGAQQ
# Sequence of Serine/threonine-protein kinase Nek7 (Homo sapiens) (Q8TDX7 whole entry, looked up): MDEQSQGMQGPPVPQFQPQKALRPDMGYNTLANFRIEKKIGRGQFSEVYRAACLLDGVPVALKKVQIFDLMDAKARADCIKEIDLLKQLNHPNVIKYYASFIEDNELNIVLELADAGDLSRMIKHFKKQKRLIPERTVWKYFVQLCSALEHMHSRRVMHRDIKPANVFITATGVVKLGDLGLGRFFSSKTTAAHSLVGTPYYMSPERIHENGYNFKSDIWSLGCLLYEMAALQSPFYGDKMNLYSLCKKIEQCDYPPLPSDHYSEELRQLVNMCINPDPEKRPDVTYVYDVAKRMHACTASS
# Sequence of Serine/threonine-protein kinase Nek6 (Homo sapiens) (Q9HC98 whole entry): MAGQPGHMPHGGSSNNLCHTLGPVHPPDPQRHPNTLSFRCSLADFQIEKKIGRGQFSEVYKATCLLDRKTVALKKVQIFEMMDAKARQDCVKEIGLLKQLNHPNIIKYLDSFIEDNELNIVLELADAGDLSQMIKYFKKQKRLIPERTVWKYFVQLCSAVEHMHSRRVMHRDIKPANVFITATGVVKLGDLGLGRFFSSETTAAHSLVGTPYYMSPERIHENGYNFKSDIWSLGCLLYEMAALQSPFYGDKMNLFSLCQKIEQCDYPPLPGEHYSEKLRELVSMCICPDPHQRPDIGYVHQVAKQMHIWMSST
# Sequence of Sphingosine kinase 1 (Homo sapiens) (Q9NYA1 whole entry): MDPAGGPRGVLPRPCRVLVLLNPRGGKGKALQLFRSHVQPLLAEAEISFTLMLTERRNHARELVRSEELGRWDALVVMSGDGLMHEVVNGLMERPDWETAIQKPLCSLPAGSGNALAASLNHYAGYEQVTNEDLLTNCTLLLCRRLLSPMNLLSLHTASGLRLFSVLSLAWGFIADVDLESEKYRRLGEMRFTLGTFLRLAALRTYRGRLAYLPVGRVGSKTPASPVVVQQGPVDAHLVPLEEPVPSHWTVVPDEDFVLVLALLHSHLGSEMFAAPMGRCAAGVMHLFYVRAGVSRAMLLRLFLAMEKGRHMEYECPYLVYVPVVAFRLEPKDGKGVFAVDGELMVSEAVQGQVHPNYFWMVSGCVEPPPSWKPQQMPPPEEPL
compound,measurement,setting,value
C#Cc1cccc(Nc2ncnc3ccc(OCCCCNCCS(C)(=O)=O)cc23)c1,inhibition,[1],-0.99%
same,inhibition,[2],-0.09%
same,inhibition,[3],0.04%
same,inhibition,[4],4.02%
same,inhibition,[5],9.21%
same,inhibition,[6],5.89%
same,inhibition,[7],12.2%
same,inhibition,[8],6.73%
same,inhibition,[9],9.06%
same,inhibition,[10],7.86%
same,inhibition,[11],9.33%
same,inhibition,[12],3.06%
same,inhibition,[13],8.52%
same,inhibition,[14],5.28%
same,inhibition,[15],6.09%
same,inhibition,[16],3.67%
same,inhibition,[17],3.84%
same,inhibition,[18],4.76%
same,inhibition,[19],3.44%
same,inhibition,[20],8.12%
